Measured potencies and affinities stand elsewhere. Activity calls are given as the source filed them. The rule behind the calls is not given here.
Each compound was assayed against Acyl-homoserine lactone acylase PvdQ (Pseudomonas aeruginosa (strain ATCC 15692 / DSM 22644 / CIP 104116 / JCM 14847 / LMG 12228 / 1C / PRS 101 / PAO1)) (UniProt Q9I194) (assay: PvdQ acylase enzyme activity blockers – biochemical, fluorescence, plate reader and imaging, cherry-picks, dose response (AID 493231;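 note: more negative values mean stronger inhibition of the acylase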)). Settings: purified PvdQ acylase, fluorogenic substrate; series mostly up to 10 µM.
Acyl-homoserine lactone acylase PvdQ (Pseudomonas aeruginosa (strain ATCC 15692 / DSM 22644 / CIP 104116 / JCM 14847 / LMG 12228 / 1C / PRS 101 / PAO1)), sequence (Q9I194 whole entry, looked up): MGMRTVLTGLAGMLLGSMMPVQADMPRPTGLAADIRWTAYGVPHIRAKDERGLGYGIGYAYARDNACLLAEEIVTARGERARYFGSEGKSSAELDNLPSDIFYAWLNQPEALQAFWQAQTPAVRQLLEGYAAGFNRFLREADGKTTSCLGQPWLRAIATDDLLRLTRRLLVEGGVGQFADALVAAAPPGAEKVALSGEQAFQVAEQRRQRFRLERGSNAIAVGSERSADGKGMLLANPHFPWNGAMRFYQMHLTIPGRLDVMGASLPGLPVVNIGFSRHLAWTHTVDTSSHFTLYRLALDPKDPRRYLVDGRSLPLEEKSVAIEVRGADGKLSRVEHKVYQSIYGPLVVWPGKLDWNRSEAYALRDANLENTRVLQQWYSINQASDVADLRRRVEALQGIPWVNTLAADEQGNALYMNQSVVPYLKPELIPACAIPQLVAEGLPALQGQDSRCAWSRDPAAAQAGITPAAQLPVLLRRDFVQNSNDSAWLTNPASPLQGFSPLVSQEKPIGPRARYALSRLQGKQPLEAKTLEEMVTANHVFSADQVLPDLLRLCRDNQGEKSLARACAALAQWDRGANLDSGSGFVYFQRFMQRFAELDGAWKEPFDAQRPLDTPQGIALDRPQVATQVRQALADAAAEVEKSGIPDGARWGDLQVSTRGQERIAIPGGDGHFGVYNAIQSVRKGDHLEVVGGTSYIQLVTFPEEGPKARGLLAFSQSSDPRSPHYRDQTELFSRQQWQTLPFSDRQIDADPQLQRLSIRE

outcome, inactive:
CN1C=CC=C/C1=C1\SC(=S)N(Cc2ccccc2)C1=O
Cc1cc(C(=O)Nc2ccc(F)c(Cl)c2)on1
Cc1nc(N2CCNCC2)c2c3c(sc2n1)CCCC3
Cn1cccc1Cc1nnc(SCC(=O)N2CCN(c3ccccc3)CC2)n1-c1ccc(F)cc1
CCOc1ccc(NC(=S)NCc2cccnc2)cc1
COc1ccc(OC)c(C(=O)c2oc3ccccc3c2NC(C)=O)c1
Cc1cccc(NCc2ccccc2O)n1
COc1ccc2cc(C)c3nnc(SCC(=O)Nc4cc(OC)c(OC)cc4C(=O)O)n3c2c1
CCN(c1ccccc1)S(=O)(=O)c1cc(C(=O)Nc2ccccc2Cl)ccc1F
O=C(CSc1n[nH]c(=O)n1Cc1ccco1)c1ccc2c(c1)OCCO2
O=C(O)CC1S/C(=N/N=C/C=C/c2ccccc2)NC1=O (stereo unspecified)
Cc1ccc(Nc2nc(-c3sc(C)nc3C)cs2)cc1
CCOC(=O)CSc1nnc(-c2ccc(S(=O)(=O)N3CCC(C)CC3)cc2)o1
N#C/C(=C\c1ccc([N+](=O)[O-])cc1)c1ccccn1
COc1ccc(CCNC(=O)c2cccc(S(=O)(=O)N3CCc4ccccc4C3)c2)cc1
C(=C\c1nnc(-c2cccs2)o1)/c1ccccc1
Cc1ccc2nc(-c3ccc(NS(=O)(=O)c4ccc(F)cc4)cc3)sc2c1
O=c1[nH]c(C2CCN(S(=O)(=O)c3ccc(C(F)(F)F)cc3)CC2)nc2c1nnn2Cc1ccc(F)cc1
COCCNC(=O)c1cc2nc(-c3ccccc3)cc(C)n2n1
Cn1nnnc1SCC(=O)NCCCc1ccccc1
CN1C(=O)/C(=C/c2ccc(O)c([N+](=O)[O-])c2)N(C)C1=S
COc1ccc(C(=O)N/N=C/c2ccc(OC)c(CN3CCCc4ccccc43)c2)cc1
CC(=O)N/N=C/c1c(C)[nH]n(-c2ccccc2)c1=O
COCCCNC(=O)c1cc(S(=O)(=O)NCCCN2CCCC2=O)ccc1Cl
O=C(CCCN1C(=O)/C(=C/c2ccccc2)SC1=S)Nc1ccccc1O
N#Cc1cc([N+](=O)[O-])ccc1Oc1cccc(/C=N/NC(=O)c2ccc(Cl)cc2)c1
O=[N+]([O-])c1ccc2c(c1)Cc1cc(F)ccc1-2
COc1ccccc1OCCC(=O)OCC(=O)c1c(N)n(C)c(=O)n(C)c1=O
CCOC(=O)CC(NC(=O)c1ccco1)c1ccccc1Cl (stereo unspecified)
COC(=O)C(C(=O)OC)c1ncccc1[N+](=O)[O-]
O=C1/C(=C/c2cccc([N+](=O)[O-])c2)Oc2cc(O)ccc21
CCn1c(SCC(=O)N/N=C/c2ccc(C)o2)nnc1-c1ccc(C(C)(C)C)cc1
Cc1ccccc1OCCSc1nnc(-c2ccncc2)n1C
Cc1onc(-c2ccccc2)c1C(=O)c1c[nH]c(C(=O)NCCCN2CCOCC2)c1
CCCN(c1nc(C)cc(OC)n1)S(=O)(=O)c1ccccc1
COc1ccc(S(=O)(=O)NCCc2ccccc2)c2cccnc12
